Source: PubChem BioAssay (National Center for Advancing Translational Sciences (NCATS))
TDP1 cell noCPT = qHTS for Inhibitors of human tyrosyl-DNA phosphodiesterase 1 (TDP1): qHTS in cells in absence of CPT; DT40 Tdp1-/- hTDP1 cells, no CPT, ATP luminescence, 48 h; Potency, µM (top dose mostly 46.2 µM), for the others: at the top dose activity change, negative = growth inhibition, usual class: inhibitors; hit rate 15% among 420,000; also: potency is read from the fitted curve at half-maximal effect; nearly all actives have a fitted effect of over 55% in size
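Stably hTDP1-transfected Tdp1-null chicken DT40 cells were treated with library compounds minus camptothecin and grown for at least 48 hr at 37 °C, after which cellular ATP was quantified by luminescence.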
TDP1 cell CPT = growth inhibition of DT40 Tdp1-/-;hTDP1 cells with camptothecin (screen for TDP1 inhibitors) | Potency, µM (series often up to 46.2 µM), for inactives: at the highest dose activity change, negative = growth inhibition, hits mostly inhibitors | hit rate 12% among 420,000 | chicken DT40 Tdp1-/-;hTDP1 cells + 20 nM CPT, ATP luminescence, 48 h; also: potency is read from the fitted curve at half-maximal effect; nearly all actives have a fitted effect of over 55% in size
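Chicken DT40 Tdp1-/- cells complemented with human TDP1, 400 cells/well, exposed to compounds plus 20 nM camptothecin for at least 48 h at 37 C; viability read as ATP content by CellTiter-Glo luminescence.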
IL1B secr inh = inflammasome signaling inhibition, IL-1 beta readout; hit rate 4.7% among 360,000; THP-1 LPS/ATP IL-1B secretion, AlphaLISA, 16 h; active compounds read low; AID 743279; activity change, % at 57.5 µM; in the data active = activity change below about -50%; inconclusive = mostly about -30% to -49%
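THP-1 cells pretreated 1 hr with compounds (up to 57.5 uM final), then stimulated with LPS (250 ng/mL final) plus ATP (1.25 mM final); secreted IL-1B measured by AlphaLISA after 16 hr, decreased signal indicating inhibition.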
HT1080 IDH1KD tx = kills HT-1080 cells with IDH1 knockdown; HT-1080 IDH1 knockdown viability, ATP luminescence, 48 h; Potency, µM (top dose mostly 46.1 µM), for the others: top-dose activity, negative = toxicity, usual class: cytotoxic; hit rate 2% among 360,000;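 also: potency is read from the fitted curve at half-maximal effect; 0% = DMSO wells and -100% = cell-free medium wells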
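HT-1080-IDH1KD cells (IDH1 knocked down), 750/well in RPMI with 5% FBS, treated with compound 48 h at 37 degrees C. Viability by CellTiter-Glo luminescence, normalised to DMSO and no-cell wells; concentration-response curves classed.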
HT1080-NT tox = kills 2HG-producing HT-1080-NT fibrosarcoma cells; Potency, µM (doses to about 46.1 µM), inactives show at the top dose activity, negative = less viability, usual class: cytotoxic; HT-1080-NT fibrosarcoma viability, CellTiter-Glo ATP luminescence, 48 h; hit rate 1.6% among 360,000;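 also: NT is the 2HG producing partner of a matched IDH1 knockdown line; potency is read from the fitted curve at half-maximal effect; 0% = DMSO-treated cells and -100% = media-only wells without cells; nearly all actives have a fitted effect of over 55% in size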
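A 48-hour cytotoxicity screen used HT-1080-NT cells plated 2 hours before compound delivery. ATP-based CellTiter-Glo luminescence measured viability, normalized to DMSO and no-cell controls.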
An asterisk follows results filed as active; i = inactive; ? = inconclusive; . = not tested or not shown; [ ] = remark or other dose. Only some compounds are listed: those with a hit (about 19% of all), similar ones and a draw of the others. Unless noted, calls follow the shape of the dose curve; as a rule, active = well fitted curve in the direction sought with a large enough effect; inconclusive = small, poorly fitted or top-dose-only effect, or another doubt; inactive = no such curve, though single readings can be large; an effect the other way counts as inactive or inconclusive. Unless noted, % is scaled to controls: 0 for no effect and ±100 for the full control effect.

SMILES	TDP1 cell noCPT	TDP1 cell CPT	IL1B secr inh	HT1080 IDH1KD tx	HT1080-NT tox
O=C(N/N=C/c1c[nH]c2ccccc12)c1ccc2c(c1)OCCO2	16.4µM*	?	.	20.6µM*	?
CC1Cc2ccccc2N1C(=O)CSc1nnc(-c2ccccc2Cl)o1 (configuration not stated)	?	25.9µM*	.	.	.
CCOC(=O)C(C)NC(=O)CCc1nnc2ccc(N3CCCCC3)nn12 (configuration not stated)	-25.9%	-28.8%	-6.0	21.2%	13.7%
COc1ccccc1Cc1c(C2CCCCC2)nc2ccc(Br)cn12	6.51µM*	8.2µM*	0.0	?	?
COc1cccc(OC)c1OCCCNC1CCCC1	0.7%	-24.2%	-3.6	-0.3%	-15.4%
COc1ccc(C(=O)OCCN2CCCCC2)cc1	-0.4%	1.1%	-1.9	-0.4%	8.7%
COc1ccc(Cn2ccc3nc(C)c(C(=O)N4CCN(c5cccc(OC)c5)CC4)cc3c2=O)cc1	?	14.6µM*	.	.	.
O=C(OOC(=O)c1ccccc1)c1ccccc1	-9.4%	1.2%	.	.	.
C[C@@H]1CN([C@H](C)CO)C(=O)CCCn2nncc2CO[C@H]1CN(C)S(=O)(=O)c1cccc(F)c1	-16.4%	-12.2%	1.5	-0.5%	2.1%
COc1ccc(Nc2nc(NCCN3CCOCC3)nc(Nc3ccc(OC)cc3)n2)cc1	14.1µM*	11.2µM*	-90.9*	-13.5%	-29.2%
COc1ccc(-c2cc3c(=O)n(CC(=O)Nc4ccc(C(C)=O)cc4)ncn3n2)cc1	-5.6%	6.7%	-21.8	-3.4%	-3.3%
COc1ccc2c(c1)c(C(C)=O)c(C)n2-c1ccccc1	-20.4%	-23.1%	8.2	-6.6%	-2.3%
CCOC(=O)/C(=C/C1=CC(=C/N(C)C)/C(=O)O1)C(C)=O	-7.7%	8.6%	.	2.2%	8.6%
C/C(N)=C(/C#N)C(=O)COC(=O)CNC(=O)c1ccc(Cl)cc1Cl	-3.3%	7.8%	9.9	20.0%	12.0%
COC(=O)C1CC(O)CN1S(=O)(=O)c1cccs1 (configuration not stated)	14.2%	25.6%	0.3	20.0%	-0.2%
CCC(CC)C(=O)N(C)c1c(C)nc2c(OCc3cc(Cl)cc(Cl)c3)cccn12	?	?	3.7	?	?
CC(C)C(NC(=O)c1ccco1)C(=O)OCC(=O)Nc1ccc(C(N)=O)cc1 (configuration not stated)	-27.4%	-7.0%	7.1	5.1%	10.3%
CN(CC(=O)NCc1ccc(F)cc1)Cc1ccc(Br)cc1	?	-28.8%	-71.7*	-3.6%	-4.2%
COc1ccccc1N1CCN(C(c2ccccc2)c2nnnn2CCc2ccccc2)CC1 (configuration not stated)	18.4µM*	18.4µM*	0.0	-19.6%	-1.1%
CCCS(=O)(=O)N1CCC(n2c(C)nc3cccnc32)CC1	18.4µM*	18.4µM*	.	.	.
O=C(COc1ccc(S(=O)(=O)N2CCCCC2)cc1)NCc1cccnc1	8.6%	-13.1%	31.7	-9.9%	-5.5%[9.24 µM]
COc1cc(=O)n2c(c1C(=O)NCc1ccco1)CCN(C(=O)c1c(F)ccc(F)c1F)CC2	-11.6%	26.2%	.	.	.
COc1cccc(CNC(=O)COc2ccc(C(=O)c3ccccc3)cc2)c1	16.4µM*	?	-19.9	?	?
CCN(CC(=O)Nc1ccccc1OC)C(=O)CN1C(=O)NC(C)(c2ccccc2)C1=O (configuration not stated)	1.6%	-10.6%	-10.9	-7.2%	9.4%
COc1ccccc1N1CCN(Cc2nc(N)nc(Nc3ccc(C)c(Cl)c3)n2)CC1	9.2µM*	14.6µM*	-15.0	?	?
SMILES	TDP1 cell noCPT	TDP1 cell CPT	IL1B secr inh	HT1080 IDH1KD tx	HT1080-NT tox
CC(C)OCCCN1C(=O)c2[nH]nc(-c3ccccc3O)c2C1c1cccc(OCc2ccccc2)c1 (configuration not stated)	?	10.3µM*	.	.	.
CCN(CC)S(=O)(=O)c1cccc(NC(=O)CSc2nc3ccccc3[nH]2)c1	16.4µM*	23.1µM*	-57.3*	-6.8%	-1.5%
COc1cc(C(=O)OCc2cc(=O)oc3c(C)c(C)ccc23)ccc1OC(F)F	?	?	12.9	22.8%	11.1%
Cn1c(SCc2ccc(C(F)(F)F)cc2)nc2c([nH]c3ccccc32)c1=O	18.4µM*	9.2µM*	.	.	.
Cc1cc(C(=O)c2ccccc2)c(NC(=O)CCl)s1	23.1µM*	9.2µM*	-100.4*	?	?
COc1ccccc1-c1cn(-c2ccccc2)c(=S)[nH]1	20.6µM*	?	8.0	-21.5%	-13.2%
NC(CCc1ccccc1)c1csc(Nc2ccc(C(=O)c3ccccc3)cc2)n1 (configuration not stated)	18.4µM*	16.4µM*	?	?	?
CCOC(=O)CSc1ncnc2c1c(-c1ccccc1)cn2-c1ccc(OC)cc1	-10.1%	-2.6%	24.3	-2.7%	-6.5%
COc1cccc(/C=N/NC(=S)Nc2cccnc2)c1	4.61µM*	2.31µM*	-5.6	1.5%	-1.7%
CCC[C@@H](CN[C@@H](CNC)C(C)C)NCCCCc1ccccc1	0.82µM*	1.03µM*	-14.6	?	?
CC1CCCN(C(=O)CSc2c3c(nc4cc(Cl)ccc24)CCCC3)C1 (configuration not stated)	11.6µM*	20.6µM*	.	.	.
Cc1ccc(Cn2c(CNC(=O)c3ccccc3Br)nc3cccnc32)cc1	16.4µM*	?	.	.	.
C/C(=N\NC(=O)c1cc(C)nc2ccc(C)cc12)c1ccncc1	-25.6%	?	1.3	3.9%	-2.0%
COc1ccc(-c2cc(=O)oc3cc(OC(=O)C4CCCCC4)c(Cl)cc23)cc1	?	23.1µM*	4.8	-11.1%	-6.6%
CCc1nc(N[C@H](C(=O)O)C(C)C)c2oc3ccccc3c2n1	?	-8.7%	27.9	0.0%	2.5%
C#CCOCCOCCOCCNc1nc(N2CCN(C(=O)CCCCCCCCCCNC(=O)Cn3cc(CCCCCN)nn3)CC2)nc(N2CCN(C(=O)CCCCCCCCCCNC(=O)[C@@H](CCC(=O)O)n3cc(CCCCCN)nn3)CC2)n1	?	?	-16.7	7.4%	0.9%
O=C(Nc1ccc(N2CCCC2)cc1)c1ccc(Cl)cc1Cl	-4.8%	0.1%	-9.9	22.1%	26.3%
CCN(c1ccccc1)S(=O)(=O)c1ccc(OC)c(NC(=O)CN2C(=O)NC(C)(C)C2=O)c1	-0.5%	-13.9%	-4.5	7.7%	0.6%
CN(Cc1ccc(F)cc1)C(=O)c1cccc(S(=O)(=O)N2CCN(Cc3ccccc3)CC2)c1	13µM*	20.6µM*	-60.9*	-9.3%	-22.9%
CCOC(=O)N(C)c1c(CC)nc2c(OCc3ccc(OC(F)F)cc3)cccn12	14.6µM*	?	-4.9	1.8%	-19.5%
